Test results: PubChem BioAssay (NCI)
This is part of a sample that, as a whole, favours compounds with a hit. Of some 83,000 tested, about 20% had one in any assay.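 Growth was measured after 48 h exposure to one concentration of compound in 96-well plates. Values under 10 count as active.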 The source made the active and inactive calls.

Key:
Assay in all cases: NCI-60 one-dose screen, 48 h (100 = growth as untreated, 0 = no growth, -100 = all killed)
Conditions in all cases: 10 µM unless noted
NCI-H23 lung = test system: NCI-H23 lung
NCI-H226 lung = test system: NCI-H226 lung
NCI-H322M lung = test system: NCI-H322M lung
HOP-62 NSCLC = test system: HOP-62 NSCLC
NCI-H460 lung = test system: NCI-H460 lung
HOP-92 NSCLC = test system: HOP-92 NSCLC
NCI-H522 lung = test system: NCI-H522 lung
A549/ATCC NSCLC = test system: A549/ATCC NSCLC
786-0 renal = test system: 786-0 renal
COLO 205 colon = test system: COLO 205 colon
DU-145 prostate = test system: DU-145 prostate
K-562 leukemia = test system: K-562 leukemia
MALME-3M melanoma = test system: MALME-3M melanoma
MDA-MB-231 breast = test system: MDA-MB-231 breast
RXF 393 renal = test system: RXF 393 renal
SF-268 CNS = test system: SF-268 CNS
SF-295 CNS = test system: SF-295 CNS
SF-539 CNS = test system: SF-539 CNS
UACC-257 melanoma = test system: UACC-257 melanoma
M14 melanoma = test system: M14 melanoma

Measured: growth

CN(C)CCN1C(=O)c2ccc3c4c(ccc(c24)C1=O)C(=O)N(CCN=C=S)C3=O
active: NCI-H23 lung -61.7% | NCI-H226 lung -94.7% | NCI-H322M lung -94.1% | HOP-62 NSCLC -96.3% | NCI-H460 lung -43.5% | HOP-92 NSCLC -79.5% | NCI-H522 lung -93.8% | A549/ATCC NSCLC -52.8% | 786-0 renal -81.3% | COLO 205 colon -87.9% | DU-145 prostate -97.1% | K-562 leukemia -29.7% | MALME-3M melanoma -63.7% | MDA-MB-231 breast -84.5% | RXF 393 renal -98.5% | SF-268 CNS -89% | SF-295 CNS -71.7% | SF-539 CNS -81.7% | UACC-257 melanoma -95.3% | M14 melanoma -77.5%

COC(=O)C(Sc1ccc(Cl)cc1)C1SC(=S)N(Cc2ccccc2)C1=O (stereo not given)
inactive: NCI-H23 lung 97.3% | NCI-H226 lung 116% | NCI-H322M lung 105% | HOP-62 NSCLC 95.1% | NCI-H460 lung 107% | HOP-92 NSCLC 104% | NCI-H522 lung 96.7% | A549/ATCC NSCLC 98.2% | 786-0 renal 103% | COLO 205 colon 117% | DU-145 prostate 102% | K-562 leukemia 44% | MALME-3M melanoma 98.9% | MDA-MB-231 breast 98.9% | RXF 393 renal 106% | SF-268 CNS 87.7% | SF-295 CNS 75.6% | SF-539 CNS 109% | UACC-257 melanoma 92.2% | M14 melanoma 100%

CCOC(=O)c1cn2c3c(cccc3c1=O)C(=O)/C(=C/c1cccc(Cl)c1Cl)C2
inactive: NCI-H23 lung 93% | NCI-H226 lung 83% | NCI-H322M lung 97.4% | HOP-62 NSCLC 81.8% | NCI-H460 lung 107% | HOP-92 NSCLC 63.8% | NCI-H522 lung 73.1% | A549/ATCC NSCLC 98.2% | 786-0 renal 90.6% | COLO 205 colon 117% | DU-145 prostate 106% | K-562 leukemia 91% | MALME-3M melanoma 116% | MDA-MB-231 breast 89.5% | RXF 393 renal 87% | SF-268 CNS 87.9% | SF-295 CNS 95.8% | SF-539 CNS 101% | UACC-257 melanoma 87.5% | M14 melanoma 98.7%

CCN(CC)c1ccc2[nH]c3c(C(N)=O)cc(=O)c(=O)c=3oc2c1
inactive: HOP-92 NSCLC 26% | 786-0 renal 15% | MDA-MB-231 breast 18% | SF-268 CNS 10.5%
active: NCI-H23 lung -28.2% | NCI-H226 lung 7.46% | NCI-H322M lung -9.42% | HOP-62 NSCLC -11.8% | NCI-H460 lung -31.8% | NCI-H522 lung -39.7% | A549/ATCC NSCLC -5.31% | COLO 205 colon 1.25% | DU-145 prostate -1.89% | K-562 leukemia 9.48% | MALME-3M melanoma -59.9% | RXF 393 renal -24.5% | SF-295 CNS -9.14% | SF-539 CNS -28.3% | UACC-257 melanoma -29.2% | M14 melanoma -7.36%

CCCCCCCCN(CCCCCCCC)CCCCCCNc1cc(OC)cc2cccnc12
inactive: NCI-H23 lung 55.6% | NCI-H226 lung 100% | NCI-H322M lung 88.5% | HOP-62 NSCLC 96.7% | NCI-H460 lung 92.8% | HOP-92 NSCLC 62.6% | NCI-H522 lung 92.1% | A549/ATCC NSCLC 105% | 786-0 renal 93.7% | COLO 205 colon 33.3% | DU-145 prostate 27.4% | K-562 leukemia 80.1% | MALME-3M melanoma 61.7% | MDA-MB-231 breast 52% | RXF 393 renal 108% | SF-268 CNS 83.4% | SF-295 CNS 109% | SF-539 CNS 111% | UACC-257 melanoma 18.2%
active: M14 melanoma -1.6%

CCN(CC)CCC(CNc1c2ccc(Cl)cc2nc2ccc(OC)cc12)c1ccccc1 (stereo not given)
inactive: NCI-H23 lung 34.1% | NCI-H226 lung 13.9% | NCI-H322M lung 17.5%
active: HOP-62 NSCLC -49.8% | NCI-H460 lung -39.6% | HOP-92 NSCLC -1.53% | NCI-H522 lung -81% | A549/ATCC NSCLC -62.4% | 786-0 renal -85% | COLO 205 colon -91.9% | DU-145 prostate -23.3% | K-562 leukemia -21.8% | MALME-3M melanoma -85.1% | MDA-MB-231 breast -46.1% | RXF 393 renal -97.7% | SF-268 CNS 8.46% | SF-295 CNS -33.2% | SF-539 CNS -79.6% | UACC-257 melanoma -91.1% | M14 melanoma -87.9%

CC(C)(C)n1cc(-c2ccnc(NCCCNS(=O)(=O)c3ccc(Cl)cc3)c2)c(-c2cccc(O)c2)n1
inactive: NCI-H23 lung 14% | NCI-H226 lung 14% | NCI-H322M lung 10.6% | DU-145 prostate 13.1% | SF-268 CNS 20.7%
active: HOP-62 NSCLC 9.75% | NCI-H460 lung -66.7% | HOP-92 NSCLC -2.33% | NCI-H522 lung -55.7% | A549/ATCC NSCLC 9.33% | 786-0 renal -35.2% | COLO 205 colon -86.8% | K-562 leukemia -23.3% | MALME-3M melanoma -44.5% | MDA-MB-231 breast -24.4% | RXF 393 renal -12% | SF-295 CNS -45% | SF-539 CNS -26.1% | UACC-257 melanoma -39.3% | M14 melanoma -23.2%

COc1ccc(-c2nc(-c3nc4cc(C)c(C)cc4[nH]3)cc3c2[nH]c2ccccc23)cc1
inactive: NCI-H23 lung 60.1% | NCI-H226 lung 95.8% | NCI-H322M lung 84% | HOP-62 NSCLC 58.4% | NCI-H460 lung 42.2% | HOP-92 NSCLC 52.3% | NCI-H522 lung 72.5% | A549/ATCC NSCLC 43.2% | COLO 205 colon 41.9% | DU-145 prostate 84.7% | K-562 leukemia 11.4% | MALME-3M melanoma 73.1% | SF-268 CNS 80.5% | SF-295 CNS 25.4% | UACC-257 melanoma 89.1% | M14 melanoma 70.2%
active: 786-0 renal 6.87% | MDA-MB-231 breast -49.5% | RXF 393 renal -63.8% | SF-539 CNS 5.88%
